A selection: hits, their analogues and other compounds. The true share with any hit is near 19%.
TDP1 cell noCPT: qHTS for Inhibitors of human tyrosyl-DNA phosphodiesterase 1 (TDP1): qHTS in cells in absence of CPT; DT40 Tdp1-/- hTDP1 cells, no CPT, ATP luminescence, 48 h; Potency, µM (top dose mostly 46.2 µM), for the others: at the highest dose activity change, negative = growth inhibition, usual class: inhibitors; 420,000 tested, 15% active; also: nearly all actives have a fitted effect of over 55% in size
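DT40 Tdp1-/-;hTDP1 cells, no CPT (DMSO vehicle only), 400 cells/well; compounds pin-transferred; ≥48 hr, 37 °C; CellTiter-Glo 30 min RT dark, luminescence read.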
DT40 TDP1 CPT: growth inhibition of DT40 Tdp1-/-;hTDP1 cells with camptothecin (screen for TDP1 inhibitors); chicken DT40 Tdp1-/-;hTDP1 cells + 20 nM CPT, ATP luminescence, 48 h; Potency, µM (highest dose often 46.2 µM), inactives show at the highest dose activity change, negative = growth inhibition, most hits filed as inhibitors; 420,000 tested, 12% active; AID 686979; also: nearly all actives have a fitted effect of over 55% in size
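Chicken DT40 Tdp1-/- cells stably complemented with human TDP1 were seeded at 400 cells/well in medium containing 20 nM camptothecin, exposed to pin-transferred compounds, and grown at 37 °C for at least 48 hr. Viability was read as ATP luminescence.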
TDP1 inh: blocks human tyrosyl-DNA phosphodiesterase 1. Q9NUW8. recombinant TDP1, AlphaScreen DNA substrate cleavage. Potency, µM (series often up to 130 µM), for inactives: at the highest dose activity change, negative = inhibition, usual class: inhibitors. 350,000 tested, 0.28% active. AID 485290; also: nearly all actives have a fitted effect of over 40% in size
Target sequence (Q9NUW8 whole entry, looked up): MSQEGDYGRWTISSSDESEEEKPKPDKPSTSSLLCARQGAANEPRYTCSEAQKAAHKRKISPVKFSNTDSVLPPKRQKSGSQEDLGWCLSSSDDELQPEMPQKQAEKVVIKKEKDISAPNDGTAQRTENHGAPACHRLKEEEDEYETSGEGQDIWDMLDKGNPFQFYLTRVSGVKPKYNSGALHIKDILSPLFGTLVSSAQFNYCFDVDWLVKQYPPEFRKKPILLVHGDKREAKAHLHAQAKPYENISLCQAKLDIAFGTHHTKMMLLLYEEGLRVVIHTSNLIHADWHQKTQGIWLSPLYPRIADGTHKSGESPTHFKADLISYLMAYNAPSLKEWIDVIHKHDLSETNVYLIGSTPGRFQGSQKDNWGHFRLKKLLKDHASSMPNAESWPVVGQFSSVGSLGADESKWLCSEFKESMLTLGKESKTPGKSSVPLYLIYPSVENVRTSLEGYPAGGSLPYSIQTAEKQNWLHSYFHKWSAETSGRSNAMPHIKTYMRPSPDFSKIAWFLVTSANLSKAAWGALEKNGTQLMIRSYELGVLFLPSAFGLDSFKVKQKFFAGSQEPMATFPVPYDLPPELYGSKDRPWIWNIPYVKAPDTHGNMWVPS
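Recombinant human Tdp1 (E. coli-expressed, 1 nM final) preincubated with compounds 15 min at room temperature, then 5'-biotin/3'-phosphotyrosine-FITC DNA substrate (15 nM final) added for 5 min. AlphaScreen beads (10 ug/ml final) added 10 min; cleavage lowers signal.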
RORg inh: blocks mouse ROR gamma transcriptional activity | P51450 | Drosophila S2 Gal4-RORgamma UAS-luciferase reporter, 20 h | Potency, µM (doses to about 53.6 µM), for inactives: top-dose activity change, negative = inhibition, actives largely listed as inhibitors | 310,000 tested, 5.4% active | AID 2551; also: nearly all actives have a fitted effect of over 60% in size
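Using a luciferase readout, inhibitors were identified by reduced reporter activity in Drosophila cells coexpressing a copper-inducible Gal4–ROR gamma fusion and UAS-driven Photinus luciferase, incubated 20 hr after 700 uM copper sulfate.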
VP16 counter: counter-screen for ROR gamma inhibitors: Gal4-VP16 reporter. Drosophila S2 Gal4-VP16 UAS-luciferase, luminescence, 20 h. Potency, µM (series often up to 53.6 µM), inactives show top-dose activity, negative = inhibition, actives largely listed as inhibitors. 310,000 tested, 3.5% active. AID 2546;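 also: Gal4-VP16 expression switched on by copper sulfate through the metallothionein promoter; nearly all actives have a fitted effect of over 50% in size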
Active calls of the source: *; [ ] = dose if it differs, or a comment. Calls follow the shape of the dose curve; as a rule, active = well fitted curve in the direction sought with a large enough effect; inconclusive = small, poorly fitted or top-dose-only effect, or another doubt; inactive = no such curve, though single readings can be large; an effect the other way counts as inactive or inconclusive. % is scaled to controls: 0 for no effect and ±100 for the full control effect; potency is read from the fitted curve at half-maximal effect.

`CC1CCCN(C(=O)C2CCN(S(=O)(=O)c3ccccc3)CC2)C1` (stereo not drawn) gave TDP1 cell noCPT -10.2%, DT40 TDP1 CPT 1.1% and TDP1 inh 0.8%.
For COc1ccc(C)cc1NC(=O)c1ccccc1N(C)S(=O)(=O)c1ccccc1 the results were TDP1 cell noCPT 20.6µM*, DT40 TDP1 CPT inconclusive, TDP1 inh 1.3%, RORg inh 3.5% and VP16 counter -12.6%.
`CN(C)CC(=O)Nc1ccc(S(N)(=O)=O)cc1` gave TDP1 cell noCPT -3.7%, DT40 TDP1 CPT -9.4%, TDP1 inh 2.3%, RORg inh -10.3% and VP16 counter 2.2%.
S=C(NCC(c1cccnc1)N1CCOCC1)NC1CCCCC1 (stereo not drawn) was read as TDP1 cell noCPT -14.7%, DT40 TDP1 CPT -9.6%, TDP1 inh 0.0%, RORg inh -15.4% and VP16 counter -7.1%.
CC(C)c1ccc(CC(=O)N2CCC2(C)C(=O)Nc2ccc3c(c2)OCCO3)cc1 (stereo not drawn) was read as TDP1 cell noCPT inconclusive and DT40 TDP1 CPT -9.1%.
Screening COC(=O)c1ccc(N=NN2CCCCCC2)cc1 returned TDP1 cell noCPT 2.1%, DT40 TDP1 CPT 0.6%, TDP1 inh -7.9%, RORg inh 7.1% and VP16 counter -5.4%.
`O=C(CCN1C(=O)/C(=C/c2cccs2)SC1=S)N1CCCCC1` gave TDP1 cell noCPT 7.31µM*, DT40 TDP1 CPT 5.8µM*, RORg inh 11.2µM* and VP16 counter inconclusive.
CC(C)(C)OC(=O)N1CCC(c2c(C(=O)N3CCN(c4ccccc4F)CC3)cnn2C(C)(C)C)CC1 was read as TDP1 cell noCPT inconclusive, DT40 TDP1 CPT 23.1µM* and TDP1 inh 0.0%.
For COc1cccc(S(=O)(=O)Nc2ccc3c(c2)C(=O)N(C)C[C@H](OC)[C@H](C)CN(Cc2ccccc2F)[C@@H](C)CO3)c1 the results were TDP1 cell noCPT 8.2µM* and DT40 TDP1 CPT 9.2µM*.
Cc1cc(C(=O)COC(=O)C2=NNC(=O)CC2)c(C)n1-c1ccccc1 was read as TDP1 cell noCPT -13.3%, DT40 TDP1 CPT -23.9%, TDP1 inh -2.3%, RORg inh -34.4% and VP16 counter -14.8%.
For CCOc1ccccc1CNC(=O)CCCc1cn(C)c2ccccc12 the results were TDP1 cell noCPT inconclusive, DT40 TDP1 CPT inconclusive, TDP1 inh 7.9%, RORg inh inconclusive and VP16 counter -1.4%.
Screening CC(C(=O)OCC(=O)c1ccc([N+](=O)[O-])cc1)N1C(=O)C2C3C=CC(C3)C2C1=O (stereo not drawn) returned TDP1 cell noCPT inconclusive, DT40 TDP1 CPT 16.4µM*, TDP1 inh 3.6%, RORg inh 14.6% and VP16 counter 16.7%.
Screening Cn1ncc(C(=O)N2CCN(c3ccccc3F)CC2)c1C1CCN(C(=O)OC(C)(C)C)CC1 returned TDP1 cell noCPT -53.8%, DT40 TDP1 CPT inconclusive and TDP1 inh 5.3%.
O=C(Nc1nnc(-c2cccnc2)o1)c1cccc(Cl)c1 was read as TDP1 cell noCPT 16.4µM*, DT40 TDP1 CPT 23.1µM*, TDP1 inh 10.8%, RORg inh 0.501µM* and VP16 counter 0.708µM*.
`COc1cccc(NC(=O)CN(C)C(=O)c2cccc(S(=O)(=O)N3CCN(c4ccc(F)cc4)CC3)c2)c1` gave TDP1 cell noCPT 16.4µM*, DT40 TDP1 CPT 16.4µM* and TDP1 inh 3.7%.
CCN1C=C(Cc2ccccc2C)C2=C(C1)C(c1ccccc1C)C(C#N)=C(N)O2 (stereo not drawn) was read as TDP1 cell noCPT 20.6µM*, DT40 TDP1 CPT 16.4µM*, TDP1 inh 12.3%, RORg inh inconclusive and VP16 counter 5.8%.
`N#Cc1ccc(-c2nc3ccc(Br)cc3c(=O)n2O)cc1` gave TDP1 cell noCPT inconclusive, DT40 TDP1 CPT inconclusive, RORg inh -39.5% and VP16 counter -2.2%.
Screening CC1=Nc2cc(C(=O)NCCCN3CCN(C)CC3)ccc2Sc2ccc(C)cc21 returned TDP1 cell noCPT 18.4µM*, DT40 TDP1 CPT inconclusive, TDP1 inh 2.8%, RORg inh 5.2% and VP16 counter -2.2%.
For Cc1c(C(=O)N2CCC2(C)C(=O)O)oc2ccccc12 (stereo not drawn) the results were TDP1 cell noCPT -26.0% and DT40 TDP1 CPT 1.3%.
`Cc1ccc(C(=O)N2CCN(c3ccc(NC(=S)NC(=O)c4cccs4)cc3)CC2)cc1` gave TDP1 cell noCPT 20.6µM*, DT40 TDP1 CPT inconclusive, TDP1 inh 8.6%, RORg inh 7.08µM* and VP16 counter 11.2µM*.
For N#Cc1ccsc1NC(=O)CN1CCN(Cc2ccccc2)CC1 the results were TDP1 cell noCPT -19.6%, DT40 TDP1 CPT -3.3%, TDP1 inh 5.0%, RORg inh 0.3% and VP16 counter -2.6%.
For N#CCCN(Cc1cccnc1)C(=O)c1sc2cc(F)ccc2c1Cl the results were TDP1 cell noCPT 14.6µM*, DT40 TDP1 CPT inconclusive, TDP1 inh 0.0%, RORg inh -16.0% and VP16 counter inconclusive.
COC(=O)CC1C(C)(C)C(OC(C)=O)[C@@]2(O)C=C3C4CC(=O)OC(c5ccoc5)[C@]4(C)CCC3[C@@]1(C)C2=O (stereo partly drawn) was read as TDP1 cell noCPT -1.5%, DT40 TDP1 CPT 7.3%, TDP1 inh 9.0%[56.1 µM], RORg inh 27.5% and VP16 counter -0.9%.
Screening OCCc1c[nH]c2cc(F)ccc12 returned TDP1 cell noCPT -5.4%, DT40 TDP1 CPT -4.5%, RORg inh -13.5% and VP16 counter -2.6%.
`CCN(CCC#N)c1ccc(/C=C/c2ccnc3ccccc23)cc1` gave TDP1 cell noCPT 20µM* and DT40 TDP1 CPT inconclusive.
COc1cc(NS(=O)(=O)c2ccc(NC(=S)NC(=O)c3cccs3)cc2)nc(OC)n1 was read as TDP1 cell noCPT 0.2%, DT40 TDP1 CPT -8.6%, TDP1 inh 0.0%, RORg inh 20.6% and VP16 counter -7.4%.
`O=C(O)/C=C/C(=O)Nc1ccc(OC(F)(F)Cl)cc1` gave TDP1 cell noCPT -19.2%, DT40 TDP1 CPT 23.8%, TDP1 inh 8.4%, RORg inh 1.0% and VP16 counter 8.3%.
For Cc1cccc(Cl)c1NC(=S)NN the results were TDP1 cell noCPT 13µM*, DT40 TDP1 CPT inconclusive, RORg inh 5.01µM* and VP16 counter inconclusive.
`CCN1CCN(C(c2cc(OC)ccc2OC)c2nnnn2Cc2ccccc2)CC1` (stereo not drawn) gave TDP1 cell noCPT -15.0%, DT40 TDP1 CPT -24.5%, TDP1 inh 4.1%, RORg inh 12.6% and VP16 counter 0.6%.
For O=c1cc(N2CCc3ccccc3C2)[nH]c(=O)n1C1CCCCC1 the results were TDP1 cell noCPT inconclusive, DT40 TDP1 CPT 1.84µM*, TDP1 inh -2.1%, RORg inh 18.3% and VP16 counter -10.4%.
For C/C(=N\Nc1cccc(Cl)c1)c1ccc(-n2ccnc2)cc1 the results were TDP1 cell noCPT 16.4µM*, DT40 TDP1 CPT inconclusive, TDP1 inh 10.3%, RORg inh -3.3% and VP16 counter -6.0%.
